This is part of a sample that, as a whole, favours compounds with a hit. Of some 83,000 tested, about 20% had one in any assay.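 Method: cells in 96-well plates; compound added at one concentration; 48 h incubation; percent growth measured; values under 10 scored active.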 Unmarked numbers belong to inactive results. Activity calls are given as the source filed them.
What was measured:
Assay in all cases: NCI-60 one-dose screen, 48 h (100 = growth as untreated, 0 = no growth, -100 = all killed)
Details in all cases: 10 µM unless noted
NCI-H23 lung = test system: NCI-H23 lung
NCI-H226 lung = test system: NCI-H226 lung
NCI-H322M lung = test system: NCI-H322M lung
HOP-62 NSCLC = test system: HOP-62 NSCLC
NCI-H460 lung = test system: NCI-H460 lung
NCI-H522 lung = test system: NCI-H522 lung
A549/ATCC NSCLC = test system: A549/ATCC NSCLC
786-0 renal = test system: 786-0 renal
COLO 205 colon = test system: COLO 205 colon
DU-145 prostate = test system: DU-145 prostate
K-562 leukemia = test system: K-562 leukemia
MALME-3M melanoma = test system: MALME-3M melanoma
MDA-MB-231 breast = test system: MDA-MB-231 breast
RXF 393 renal = test system: RXF 393 renal
SF-268 CNS = test system: SF-268 CNS
SF-295 CNS = test system: SF-295 CNS
SF-539 CNS = test system: SF-539 CNS
UACC-257 melanoma = test system: UACC-257 melanoma
M14 melanoma = test system: M14 melanoma

Compound	growth (NCI-H23 lung)	growth (NCI-H226 lung)	growth (NCI-H322M lung)	growth (HOP-62 NSCLC)	growth (NCI-H460 lung)	growth (NCI-H522 lung)	growth (A549/ATCC NSCLC)	growth (786-0 renal)	growth (COLO 205 colon)	growth (DU-145 prostate)	growth (K-562 leukemia)	growth (MALME-3M melanoma)	growth (MDA-MB-231 breast)	growth (RXF 393 renal)	growth (SF-268 CNS)	growth (SF-295 CNS)	growth (SF-539 CNS)	growth (UACC-257 melanoma)	growth (M14 melanoma)
CN1CCC(n2cc(Nc3ncc4c(=O)n(-c5c(Cl)cccc5Cl)cc(Br)c4n3)cn2)CC1	8.53% (active)	33.9%	41.9%	28%	1.23% (active)	-8.22% (active)	36.2%	20.5%	22.5%	23.1%	6.48% (active)	69.5%	22%	-58.3% (active)	39.7%	42.4%	5.25% (active)	82.1%	35%
CCOC(=O)c1c(Nc2ccccc2)nn2c(-c3ccc(Cl)cc3)ccnc12	73.4%	58.6%	86.5%	56.7%	44.1%	79.7%	70.4%	64.7%	82.1%	79.5%	81.1%	84%	75.4%	-10.6% (active)	77%	77.5%	71.7%	104%	96.5%
COc1ccc2c(c1)Oc1nc(N)c(C#N)c(N)c1C2Sc1ccc(C)cc1 (configuration not stated)	-19.3% (active)	-1.63% (active)	51.9%	100%	-37.6% (active)	-51.5% (active)	75.6%	-80.7% (active)	-16.7% (active)	-50% (active)	4.37% (active)	-57% (active)	-77.1% (active)		50%	92.9%	-34% (active)	9.55% (active)	
CCO/C=N/C1=C(C#N)C(c2ccc(OC)cc2)c2sc3c(C)cccc3c2O1 (configuration not stated)	25.4%	57%	45.7%	40.8%	9.13% (active)	-3.87% (active)	27.3%	40.8%	16.1%	22%	12.6%	60.6%	27.5%	-23.9% (active)	54.1%	1.06% (active)	-11.6% (active)	88.7%	5.22% (active)
COC(=O)C1(C)CCC[C@]2(C)[C@H]3C[C@H]4C(C(C)C)=C[C@]3(CC[C@@H]12)[C@H]1[C@@H]4[C@@H](OC(=O)c2ccco2)CC[C@@H]1OC(=O)c1ccco1 (some centres not stated)	104%	103%	106%	96.9%	117%	99.6%	102%	94.3%	115%	113%	104%	108%	101%		108%	98.3%	103%	110%	
Cc1nn(-c2ccccc2)c2ncnc(N/N=C/c3ccccc3O)c12	14.3%	14.8%	14.1%	10.2%	6.19% (active)	23.1%	11.7%	11%	10.5%	21%	15%		29.7%	-20.4% (active)	8.32% (active)	7.98% (active)	-1.39% (active)	9.8% (active)	0.329% (active)
CCN(CC)c1ccc(NC2=C(Cl)C(=O)c3nc(C)ccc3C2=O)cc1	-10.3% (active)	87.9%	109%	130%	100%	-44.3% (active)	100%	60.6%	101%	87.9%	0.916% (active)	-11.1% (active)	-46.5% (active)	-95.1% (active)	90.8%	105%	102%	-57.7% (active)	40.4%
O=C(Cn1c(-c2ccccc2)nc2cc(Cl)c(Cl)cc21)N=Nc1c(O)[nH]c2ccc(Cl)cc12	68.7%	37.3%	94.6%	86.5%	65.8%	72.1%	73.8%	96.2%	66.6%	75.7%	63.2%	81.6%	85%	-5.08% (active)	104%	77.7%	79.4%	84.4%	60.7%
Nc1ncc(-c2ccc(NS(=O)(=O)c3ccc(Cl)c(Cl)c3)cc2)[nH]1	95.9%	87.3%	97%	113%	93.6%	92.7%	92.5%	93.8%	109%	103%	89.7%	85.3%	91.2%	95.4%	75.1%	90.8%	88.1%	87.7%	95.5%
CC(=O)N1N=C(c2cccc(-n3cccc3)c2)CC1c1cccc(F)c1 (configuration not stated)	82.1%	94.5%	90.3%	109%	107%	94.8%	95.2%	102%	104%	114%	99.9%	88.3%	94.8%	86.1%	113%	107%	101%	104%	97.6%
CCN(CC)CCn1c2ccc(O)cc2c2sc3cc(OC)ccc3c(=O)c21	28.5%	72.6%	26.2%	26.2%	1.49% (active)	30.1%	13.2%	33.3%	17.9%	17.2%	-34.8% (active)	28.2%	31.6%	35%	48.1%	13.9%	-74.4% (active)	80%	0.234% (active)
COc1ccc(-c2nc3cccc(O)c3c(=O)n2Cc2ccccc2)cc1COc1ccc(NC(C)=O)cc1	62.5% [3 µM]	56.2% [3 µM]	67.6% [3 µM]	43.6% [3 µM]	4.9% [3 µM] (active)	52.5% [3 µM]	44.9% [3 µM]	54.7% [3 µM]	49.8% [3 µM]	50.2% [3 µM]	18.9% [3 µM]		64.2% [3 µM]	52.6% [3 µM]	58.2% [3 µM]	23.8% [3 µM]	40.1% [3 µM]	67.2% [3 µM]	53.8% [3 µM]
Cc1cc2ncc(-c3cc4ccccc4c(N4CCN(C)CC4)n3)nc2cc1C	70.7%	91.9%	47.7%	82.9%	-77.9% (active)	75.5%	54%	61.3%	-57.9% (active)	33.6%	-50.7% (active)	-69.1% (active)	18.6%	-71.8% (active)	62.7%	10.2%	-2.53% (active)	99.1%	-85.7% (active)
CC[C@H](CO)Nc1ccc2ncc(C#Cc3cncc(C(=O)Nc4ccc(CN5CCN(C)CC5)c(C(F)(F)F)c4)c3)n2n1	-80.8% (active)	-25.7% (active)	-16.6% (active)	-45% (active)	-93% (active)	-75.8% (active)	-0.341% (active)	-97.2% (active)	-92.5% (active)	-94.3% (active)	0.0289% (active)	-81.5% (active)	-60.6% (active)	-95.7% (active)	-60.5% (active)	-82.1% (active)	-91.5% (active)	-85.9% (active)	-95.5% (active)
CCNC(=O)N1CCc2cc(OC)c(OCCc3ccc(OC)nc3)cc2C1c1ccc(C)cc1C (configuration not stated)	13%	33.2%	38%	21.8%	1.74% (active)	-34% (active)	4.74% (active)	6.15% (active)	7.67% (active)	12%	11%	51.5%	15%	2.44% (active)	20.7%	7.92% (active)	5.2% (active)	41.9%	12.9%
Cc1cccc(/C=C/C(=O)Nc2ncc(Cc3cccc(C)c3)s2)c1	30.4%	17.7%	39.9%	32.1%	8.64% (active)	-43.2% (active)	31.1%	21.3%	-0.745% (active)	8.51% (active)	11.9%	33.6%	38.8%		48.2%	-1.79% (active)	4.05% (active)	38.3%	0.505% (active)
